According to PubChem BioAssay AID1159580 (chemical genetic matrix, 2015):
Out of some 5,500 compounds screened, about 2,000 (36%) were called active. Not shown: some 18% with an inconclusive outcome. The list shows a part of the results. A number with no mark means an inactive call. No stated cut-off is given here; in the data, active means normalized growth mostly below about 0.91 (no sharp cut-off); inconclusive means no clear call, values can overlap the other calls; inactive means mostly above about 0.92.

Experiment: chemical genetic growth profiling, strain panel (AID 1159580);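 further: tested at 20 µM; growth read once vehicle control cultures reached saturation at 30 °C; 1 = growth at the plate median or of vehicle wells; lower values mean less growth of the strain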
Conditions: growth OD

Molecule `C#C[C@]1(O)CCC2C3CCC4=C(CCC(=O)C4)C3CC[C@@]21C` (some centres undefined) has a normalized growth (S. cerevisiae deletion strains, locus YJR075W, strain HOC1, active compounds read low) of 1.02, a normalized growth (S. cerevisiae deletion strains, locus YKL009W, strain mrt4, active compounds read low) of 0.974 and a normalized growth (S. cerevisiae deletion strains, locus YKL068W, active compounds read low) of 1.01. The normalized growth (S. cerevisiae deletion strains, locus YKL085W, strain MDH1 (second series), active compounds read low) was 1.01, the normalized growth (S. cerevisiae deletion strains, locus YKL085W, strain MDH1, active compounds read low) was 1.01 and the normalized growth (S. cerevisiae deletion strains, locus YKL160W, strain elf1, active compounds read low) was 0.998. The normalized growth (S. cerevisiae deletion strains, locus YKL190W, strain CNB1, active compounds read low) was 1.04, the normalized growth (S. cerevisiae deletion strains, locus YKR001C, strain vps1, active compounds read low) was 1.01 and the normalized growth (S. cerevisiae deletion strains, locus YKR026C, strain gcn3, active compounds read low) was 0.986. It also gave a normalized growth (S. cerevisiae deletion strains, locus YKR091W, strain srl3, active compounds read low) of 0.982, a normalized growth (S. cerevisiae deletion strains, locus YLL001W, strain dnm1, active compounds read low) of 1 and a normalized growth (S. cerevisiae deletion strains, locus YLL026W, active compounds read low) of 0.994. It also gave a normalized growth (S. cerevisiae deletion strains, locus YLL041C, strain sdh2, active compounds read low) of 0.977, a normalized growth (S. cerevisiae deletion strains, locus YLR027C, strain aat2, active compounds read low) of 0.983 and a normalized growth (S. cerevisiae deletion strains, locus YLR039C, strain RIC1, active compounds read low) of 0.911. For the same molecule, the normalized growth (S. cerevisiae deletion strains, locus YLR058C, strain SHM2, active compounds read low) was 1.01, the normalized growth (S. cerevisiae deletion strains, locus YLR102C, strain apc9, active compounds read low) was 1.01 and the normalized growth (S. cerevisiae deletion strains, locus YLR113W, strain HOG1, active compounds read low) was 0.852. For the same molecule, the normalized growth (S. cerevisiae deletion strains, locus YLR221C, strain rsa3, active compounds read low) was 0.96, the normalized growth (S. cerevisiae deletion strains, locus YLR258W, strain gsy2, active compounds read low) was 0.973 and the normalized growth (S. cerevisiae deletion strains, locus YLR262C, strain YPT6 (second series), active compounds read low) was 0.825 (active). The normalized growth (S. cerevisiae deletion strains, locus YLR262C, strain YPT6, active compounds read low) was 0.868, the normalized growth (S. cerevisiae deletion strains, locus YLR268W, strain sec22, active compounds read low) was 0.959 and the normalized growth (S. cerevisiae deletion strains, locus YLR320W, strain mms22, active compounds read low) was 0.963. It also gave a normalized growth (S. cerevisiae deletion strains, locus YLR330W, strain CHS5, active compounds read low) of 1.02, a normalized growth (S. cerevisiae deletion strains, locus YLR342W, strain FKS1 (second series), active compounds read low) of 0.953 and a normalized growth (S. cerevisiae deletion strains, locus YLR342W, strain FKS1, active compounds read low) of 0.968. It also gave a normalized growth (S. cerevisiae deletion strains, locus YLR357W, strain rsc2, active compounds read low) of 1.03, a normalized growth (S. cerevisiae deletion strains, locus YLR370C, strain arc18, active compounds read low) of 0.97 and a normalized growth (S. cerevisiae deletion strains, locus YLR371W, strain rom2, active compounds read low) of 1. The normalized growth (S. cerevisiae deletion strains, locus YLR384C, strain iki3, active compounds read low) was 0.974, the normalized growth (S. cerevisiae deletion strains, locus YLR418C, strain cdc73, active compounds read low) was 0.961 and the normalized growth (S. cerevisiae deletion strains, locus YML016C, strain PPZ1, active compounds read low) was 1.01. The normalized growth (S. cerevisiae deletion strains, locus YML032C, strain rad52, active compounds read low) was 0.975, the normalized growth (S. cerevisiae deletion strains, locus YML120C, strain ndi1, active compounds read low) was 0.97 and the normalized growth (S. cerevisiae deletion strains, locus YML124C, strain tub3, active compounds read low) was 1.01. It also gave a normalized growth (S. cerevisiae deletion strains, locus YMR058W, strain fet3, active compounds read low) of 0.963, a normalized growth (S. cerevisiae deletion strains, locus YMR078C, strain ctf18, active compounds read low) of 1 and a normalized growth (S. cerevisiae deletion strains, locus YMR125W, strain sto1, active compounds read low) of 1.01. It also gave a normalized growth (S. cerevisiae deletion strains, locus YMR129W, active compounds read low) of 0.972, a normalized growth (S. cerevisiae deletion strains, locus YMR205C, strain PFK2, active compounds read low) of 0.978 and a normalized growth (S. cerevisiae deletion strains, locus YMR223W, strain ubp8, active compounds read low) of 1.01. For the same molecule, the normalized growth (S. cerevisiae deletion strains, locus YMR231W, strain pep5, active compounds read low) was 0.981, the normalized growth (S. cerevisiae deletion strains, locus YMR307W, strain GAS1, active compounds read low) was 0.989 and the normalized growth (S. cerevisiae deletion strains, locus YNL067W, strain RPL9B, active compounds read low) was 1.02. It also gave a normalized growth (S. cerevisiae deletion strains, locus YNL071W, strain lat1, active compounds read low) of 0.963, a normalized growth (S. cerevisiae deletion strains, locus YNL128W, strain TEP1, active compounds read low) of 1.03 and a normalized growth (S. cerevisiae deletion strains, locus YNL153C, strain GIM3, active compounds read low) of 1.03. The normalized growth (S. cerevisiae deletion strains, locus YNL183C, strain NPR1, active compounds read low) was 0.919, the normalized growth (S. cerevisiae deletion strains, locus YNL209W, strain ssb2, active compounds read low) was 0.989 and the normalized growth (S. cerevisiae deletion strains, locus YNL233W, strain BNI4, active compounds read low) was 0.998. For the same molecule, the normalized growth (S. cerevisiae deletion strains, locus YNL248C, strain rpa49, active compounds read low) was 0.96, the normalized growth (S. cerevisiae deletion strains, locus YNL250W, strain rad50, active compounds read low) was 0.992 and the normalized growth (S. cerevisiae deletion strains, locus YNL271C, strain bni1, active compounds read low) was 0.991. For the same molecule, the normalized growth (S. cerevisiae deletion strains, locus YNL298W, strain CLA4, active compounds read low) was 0.986, the normalized growth (S. cerevisiae deletion strains, locus YNL307C, strain MCK1, active compounds read low) was 0.99 and the normalized growth (S. cerevisiae deletion strains, locus YNL322C, strain KRE1 (second series), active compounds read low) was 0.97. For the same molecule, the normalized growth (S. cerevisiae deletion strains, locus YNR049C, strain mso1, active compounds read low) was 0.982, the normalized growth (S. cerevisiae deletion strains, locus YNR052C, strain pop2, active compounds read low) was 0.992 and the normalized growth (S. cerevisiae deletion strains, locus YOL006C, strain TOP1, active compounds read low) was 0.931. It also gave a normalized growth (S. cerevisiae deletion strains, locus YOL012C, strain htz1) of 1.9, a normalized growth (S. cerevisiae deletion strains, locus YOL147C, strain pex11, active compounds read low) of 1.01 and a normalized growth (S. cerevisiae deletion strains, locus YOR001W, strain rrp6, active compounds read low) of 0.936. It also gave a normalized growth (S. cerevisiae deletion strains, locus YOR061W, strain CKA2, active compounds read low) of 1, a normalized growth (S. cerevisiae deletion strains, locus YOR069W, strain VPS5, active compounds read low) of 1.02 and a normalized growth (S. cerevisiae deletion strains, locus YOR070C, strain gyp1, active compounds read low) of 1. For the same molecule, the normalized growth (S. cerevisiae deletion strains, locus YOR080W, strain dia2, active compounds read low) was 0.999, the normalized growth (S. cerevisiae deletion strains, locus YOR083W, strain WHI5, active compounds read low) was 0.985 and the normalized growth (S. cerevisiae deletion strains, locus YOR106W, strain vam3, active compounds read low) was 0.991. It also gave a normalized growth (S. cerevisiae deletion strains, locus YOR136W, strain idh2, active compounds read low) of 1, a normalized growth (S. cerevisiae deletion strains, locus YOR144C, strain elg1, active compounds read low) of 1 and a normalized growth (S. cerevisiae deletion strains, locus YOR184W, strain ser1, active compounds read low) of 0.898. For the same molecule, the normalized growth (S. cerevisiae deletion strains, locus YOR231W, strain MKK1, active compounds read low) was 0.919, the normalized growth (S. cerevisiae deletion strains, locus YOR265W, strain rbl2, active compounds read low) was 0.987 and the normalized growth (S. cerevisiae deletion strains, locus YOR270C, strain vph1, active compounds read low) was 0.955. It also gave a normalized growth (S. cerevisiae deletion strains, locus YOR290C, strain snf2, active compounds read low) of 0.932, a normalized growth (S. cerevisiae deletion strains, locus YOR316C, strain cot1, active compounds read low) of 1 and a normalized growth (S. cerevisiae deletion strains, locus YPL051W, strain arl3, active compounds read low) of 0.983. The normalized growth (S. cerevisiae deletion strains, locus YPL078C, strain atp4, active compounds read low) was 0.93, the normalized growth (S. cerevisiae deletion strains, locus YPL106C, strain sse1, active compounds read low) was 1.03 and the normalized growth (S. cerevisiae deletion strains, locus YPL240C, strain hsp82, active compounds read low) was 0.981. It also gave a normalized growth (S. cerevisiae deletion strains, locus YPL241C, strain CIN2, active compounds read low) of 1.02, a normalized growth (S. cerevisiae deletion strains, locus YPL256C, strain CLN2, active compounds read low) of 0.838 and a normalized growth (S. cerevisiae deletion strains, locus YPR119W, strain clb2, active compounds read low) of 1. It also gave a normalized growth (S. cerevisiae deletion strains, locus YPR141C, strain kar3, active compounds read low) of 1.01, a normalized growth (S. cerevisiae deletion strains, locus YPR163C, strain tif3, active compounds read low) of 1.02 and a normalized growth (S. cerevisiae deletion strains, locus YPR167C, strain met16, active compounds read low) of 1. The normalized growth (S. cerevisiae deletion strains, strain wtn01, active compounds read low) was 0.996 and the normalized growth (S. cerevisiae strains, strain wild type, active compounds read low) was 1.03.
